High-throughput results (PubChem)
In the library only some 3.5% were active in any assay of this set; here they are far more common.
Anthrax LF inh2 – Bacillus anthracis LF protease inhibitors, primary screen, biochemical, multiplex microsphere, MLPCN library; inhibition, % at 10 µM; multiplex microsphere protease cleavage assay; Lethal factor (Bacillus anthracis), P15917; hit rate 0.12% among 360,000; further: plate controls were buffer without enzyme for full effect and enzyme alone for no effect
Target sequence (P15917 whole entry, looked up): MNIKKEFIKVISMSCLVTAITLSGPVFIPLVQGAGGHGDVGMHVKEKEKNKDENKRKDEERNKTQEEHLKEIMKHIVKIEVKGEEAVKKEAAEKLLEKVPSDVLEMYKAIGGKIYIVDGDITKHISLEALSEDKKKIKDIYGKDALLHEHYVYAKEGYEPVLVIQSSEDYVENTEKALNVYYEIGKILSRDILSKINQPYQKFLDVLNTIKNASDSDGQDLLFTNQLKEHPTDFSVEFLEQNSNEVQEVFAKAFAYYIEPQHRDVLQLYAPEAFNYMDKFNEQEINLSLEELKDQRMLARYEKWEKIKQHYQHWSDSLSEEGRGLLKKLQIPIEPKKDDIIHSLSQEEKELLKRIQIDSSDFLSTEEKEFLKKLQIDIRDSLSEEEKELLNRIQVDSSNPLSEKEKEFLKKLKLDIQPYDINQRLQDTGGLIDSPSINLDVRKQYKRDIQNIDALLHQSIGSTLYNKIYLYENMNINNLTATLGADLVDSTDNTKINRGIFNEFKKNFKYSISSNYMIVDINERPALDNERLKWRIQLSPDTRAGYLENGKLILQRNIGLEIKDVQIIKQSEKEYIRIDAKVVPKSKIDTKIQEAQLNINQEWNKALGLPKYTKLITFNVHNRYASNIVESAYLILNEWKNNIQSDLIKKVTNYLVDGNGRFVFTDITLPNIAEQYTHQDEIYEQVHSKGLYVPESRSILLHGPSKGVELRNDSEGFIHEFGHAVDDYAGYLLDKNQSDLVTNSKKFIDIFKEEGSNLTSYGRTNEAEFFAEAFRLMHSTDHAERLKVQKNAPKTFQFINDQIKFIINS
BoNT-F LC inh – BoNT/F light chain protease inhibitors, primary screen, biochemical, flow cytometry, MLPCN library. Multiplex microsphere protease cleavage assay. AID 588497, 2011. inhibition, % at 10 µM. hit rate 0.22% among 360,000; in the data active means inhibition above about 35%, passing the limit was not always enough; inconclusive means no clear call, values can overlap the other calls; further: plate controls were buffer without enzyme for full effect and enzyme alone for no effect
BoNT A protease – BoNT/A light chain protease inhibitors, primary screen, biochemical, flow cytometry, MLPCN library; Botulinum neurotoxin type A light chain protease (Clostridium botulinum A str. ATCC 3502); hit rate 0.17% among 360,000; inhibition, % at 10 µM; multiplex microsphere protease substrate cleavage; AID 588499, 2011; further: plate controls were buffer without enzyme for full effect and enzyme alone for no effect
Autofluor counter – compound fluorescence in toxin protease inhibitor counterscreen | hit rate 3.1% among 360,000 | AID 624483 | fluorescence intensity (no concentration beside the values) | compound autofluorescence counterscreen, microsphere flow cytometry; hits give high values; in the data active means fluorescence intensity above about 16000; inconclusive means no clear call, values can overlap the other calls
* hit, by the source's call; u = inconclusive; ! = not confirmed by another sample. Unless noted, no stated cut-off is given here; in the data, active means inhibition above about 30%; inconclusive means no clear call, values can overlap the other calls; inactive means below that.

SMILES	Anthrax LF inh2	BoNT-F LC inh	BoNT A protease	Autofluor counter
Cn1c(CCNC(=O)c2ccco2)nc2cc(NS(=O)(=O)c3ccc(Cl)cc3)ccc21	-1.7	-6.5	-6.0	21550*
Cc1ccc(CN2CCSc3ccc(C(=O)N4CCN(c5ncccn5)CC4)cc32)cc1	2.1	0.7	0.6	22029*
CCCCCCn1c(=O)n2n(c1=O)C[C@]1(OC(=O)NCc3ccco3)CN(S(=O)(=O)c3ccc(C)cc3)C[C@]1(O)C2	-3.6	-0.2	-0.2	3618
O=C1NC[C@@H](CCCCN2C[C@H](Cc3ccccc3)N(CCc3ccc(O)cc3)C(=O)C2=O)N(CCc2ccccc2)C1=O	3.0	-1.2	0.0	6119
CCn1c(C(=O)NCCCc2ccccc2)cc2sccc21	0.1	-2.7	1.2	2390
Cc1nn(CC(=O)Nc2ccc(C(=O)N(C)C)cc2)c(=O)c2ccccc12	-0.2	4.6	3.4	19106*
COC(F)(C(=O)Nc1ccc2c(c1)C(=O)NC2=O)C(F)(F)F (configuration not stated)	2.6	1.9	1.2	22859*
Cc1occc1C(=O)NCCc1ccc(Cl)cc1	-5.4	-2.5	-1.5	20471*
CCCCNC(=O)c1ccc2c(c1)ncn2C1CCCCC1	4.6	-4.6	0.9	3218
Cn1c(=O)n(Cc2ccccc2)c(=O)c2c1nc(NCC1CCCO1)n2Cc1ccccc1 (configuration not stated)	-4.2	-3.2	-0.8	24036*
CCOC(=O)COc1ccccc1/C=C1\NC(=O)NC1=O	2.2	0.4	-0.3	4868
COc1ccc(S(=O)(=O)N(C)C[C@@H]2OCc3cnnn3CCCC(=O)N([C@H](C)CO)C[C@@H]2C)cc1	-0.3	0.3	-0.5	3836
O=C(NC1CSCC1OC(=O)c1ccccc1)c1ccccc1 (configuration not stated)	-7.9	2.6	-0.8	5241
CCOC1=C2CN(S(=O)(=O)c3ccc(C)cc3)[C@H](c3cccc(Cl)c3)C[C@@H]2N(S(=O)(=O)c2ccccc2[N+](=O)[O-])[C@H](c2ccccc2)C1	-5.0	-2.0	-0.8	5899
COc1ccc2nc(NC(=O)CCN3C(=O)c4ccccc4C3=O)sc2c1	0.2	-2.7	u	16754*
CC(=O)N(Cc1ccco1)C1(C(=O)NC2CCCC2)CCCCC1	1.3	-4.1	1.0	8295
Cc1ccc(C(=O)C2CCN(CC(=O)Nc3ccc(N(C)C)cc3)CC2)cc1	-0.8	-4.7	u	21202*
O=C1C(Cl)=C(NC2CCCCC2)C(=O)N1Cc1ccccc1	-9.2	-0.6	-1.1	4593
N#Cc1ccc2ccn(CC(=O)NC3CCCCCC3)c2c1	-1.1	0.3	-0.7	21036*
COc1cccc(Cn2cc(C)cc(NC(=O)NCc3ccccc3)c2=O)c1	4.1	-13.8	-3.9	4096
CCOc1cc(C(=O)OCC(=O)c2c(C)[nH]c3ccccc23)ccc1OCC(=O)N1CCOCC1	-7.5	-0.6	u	21648*
COc1ccc(Nc2ncnc3sc(-c4ccccc4)cc23)cc1	2.8	-1.6	u	19970*
Cc1ccnc(Sc2ccc([N+](=O)[O-])cc2[N+](=O)[O-])n1	-0.6	0.2	-1.4	21298*
CCc1ccc(-c2nc(CN3CCC(C(=O)NCCN(CC)c4ccccc4)CC3)c(C)o2)cc1	-15.3	-15.1	0.0	6106
CS(=O)(=O)N1CCN(C/C=C/c2ccccc2)CC1	1.5	5.2	1.2	3708
SMILES	Anthrax LF inh2	BoNT-F LC inh	BoNT A protease	Autofluor counter
O=S(=O)(c1ccc(OC(F)(F)F)cc1)N1CCC(O)(c2cccc(C(F)(F)F)c2)CC1	-6.7	-19.5	1.4	3952
COc1cc(C(=O)NC2=NCCS2)ccc1OCc1c(C)noc1C	0.1	-5.8	u	20499*
COc1ccccc1C(O)c1ncc(-c2cccc(C(F)(F)F)c2)[nH]1 (configuration not stated)	-4.9	-3.8	-0.1	3490
CCOc1cccc(-c2nnc(SCC(=O)Nc3cc(OC)cc(OC)c3)n2N)c1	-2.4	-2.9	u	22656*
O=C(Cc1ccc(NC(=O)C2CCN(C(=O)C3CCCCC3)CC2)cc1)Nc1cccc(C(=O)N2CCCCC2)c1	-1.9	-3.6	-0.3	3886
CC(=O)c1ccc(NC(=O)CSc2nnc(NC(=O)CN3CCOCC3)s2)cc1	-3.3	-4.0	0.0	5339
COc1ccc2cc(C#N)c(SCC(=O)NNC(=O)Cc3ccccc3)nc2c1	0.2	-1.9	1.0	19935*
O=C(CSC(=S)N1CCCC1)Nc1ccc(Br)cc1Cl	-1.1	34.9*	2.0	u
Oc1cc2c(cc1CN1CCN(c3ccccc3)CC1)CCC2	-10.8	-41.7	-2.9	3386
Cc1ccc(C(=S)NCS(=O)(=O)c2ccc(C)cc2)cc1	-1.7	-4.3	-1.7	23970*
C(=N\n1cnnc1)/c1cccc(Oc2ccccc2)c1	-1.1	0.4	1.0	22913*
O=C(CCNS(=O)(=O)c1ccc(Br)cc1)NCCCSc1ccccc1	-4.9	-2.7	-0.5	2917
CCn1c(CNC(=O)c2ccco2)nnc1SCC(=O)Nc1ccc(Br)cc1F	-5.3	7.6	4.9	20415*
CCc1nc(OCc2ccccc2)c2sc3nc4c(cc3c2n1)COC(C)(C)C4	-8.3	7.8	u	21172*
CCc1ccc(C2C3=C(CC(C)(C)CC3=O)Nc3c2c(=O)[nH]c2nc(C)nn32)cc1 (configuration not stated)	-1.3	-8.3	u	21959*
CCOC(=O)C1CCN(C(=O)c2ccc3c(c2)OCCO3)CC1	2.8	-4.0	-0.3	4181
Cc1ccc(F)cc1C(=O)N1CCCCC1c1cc(C(=O)NC(C)C)no1 (configuration not stated)	0.1	2.5	0.4	3389
CCc1nc2c(OCCn3cccc3)cccn2c1N(C)C(=O)c1ccc(C)cc1	2.0	-5.6	-0.3	3791
Cc1ccc(C)c(C(=O)C(C)Sc2nc3nn(-c4ccccc4)c(=O)c-3c3n2CCCCC3)c1 (configuration not stated)	-2.4	4.8	1.9	5645
CCOC(=O)c1ccccc1NC(=O)COC(=O)CSCC(=O)Nc1cc(C)on1	2.8	-0.4	-2.9	6214
Cc1noc(C)c1C(=O)OC(C)C(=O)c1c[nH]c2ccccc12 (configuration not stated)	-0.1	3.9	0.0	4080
COc1ccc(NC(=O)CSc2nnc(-c3ccccc3C)n2N)cc1OC	-0.9	-1.0	u	22260*
CCOC(=O)c1ccc(NC(=O)Nc2ccc3c4c(cccc24)C(=O)N3CC)cc1	0.5	-2.2	-1.7	21257*
CCOc1ccc2cc(C#N)c(SCC(=O)N3CCC(C)CC3)nc2c1	1.5	-2.3	-1.8	23801*
Cc1cc(=O)oc2cc(OCC(=O)NCc3ccncc3)ccc12	-2.4	-5.5	-0.3	10891
CC1(C)SC(C)(C)N(C=O)C1C(=O)O (configuration not stated)	5.3	1.1	-0.3	4043
CCCCN(CC)Cc1ccc(CNC(=O)Nc2ccc(Cl)cc2)o1	2.2	-7.1	-1.3	5350
CCCCNC(=O)Nc1cc(C(F)(F)F)c[nH]c1=O	-1.4	-5.5	-3.0	24583*
COc1ccc(Cl)cc1NC(=O)CN(C)C(=O)c1cc(-c2ccncc2)nc2ccccc12	4.3	5.6	10.7	4573
